# DAX1 inh-1: DAX1 (NR0B1) inhibitors on StAR promoter, primary screen, cell-based, luminescence, SF-1 (NR5A1), full-length DAX-1; HEK293T StAR-luciferase reporter, SF-1/DAX-1 repression relief; 1.1% of 370,000 active; AID 652010, 2013; inhibition, % at 6.8 µM;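 active means inhibition above the mean over all tested compounds plus 3 SD, cut at about 3.6% in these data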;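 further: 0% = DAX-1 cells with DMSO and 100% = cells lacking DAX-1 with DMSO; higher inhibition means more luminescence from relief of DAX-1 repression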
# hgDAF-12 ag: H. glycines DAF-12 receptor agonists, primary screen, cell-based, luminescence, HEK293, GAL4 fusion, UAS-luciferase; Nuclear hormone receptor DAF-12 (Heterodera glycines), GAL4 fusion; HEK293 GAL4-hgDAF12 UAS-luciferase reporter, agonist luminescence; normalized to butyrate control; activation, % at 6.8 µM; 1.8% of 370,000 active;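 active means activation above a cutoff set at the mean of all screened compounds plus 3 SD, cut at about 10% in these data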;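 further: 0% = DMSO wells and 100% = sodium butyrate wells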
# ssDAF-12 act: S. stercoralis DAF-12 nuclear receptor activators, primary screen, cell-based, luminescence, HEK293, GRIP1 co-expression, lit1-tk-luc. HEK293 ssDAF-12/GRIP1 lit1-tk-luc reporter; % of 3 µM dafachronic acid response. AID 652126, 2013. activation, % at 6.8 µM. Nuclear hormone receptor DAF-12 (Strongyloides stercoralis). 1% of 370,000 active;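 active means activation above the mean over all tested compounds plus 3 SD, cut at about 0.9% in these data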;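 further: 0% = DMSO-only wells and 100% = 3 µM delta7-dafachronic acid wells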
# hcDAF-12 act: H. contortus DAF-12 nuclear receptor activators, primary screen, cell-based, luminescence, HEK293, lit1-tk-luc reporter; HEK293 hcDAF-12 lit1-tk-luc reporter; 0% DMSO, 100% Δ7-dafachronic acid; activation, % at 6.8 µM; 1.4% of 370,000 active; AID 652067, 2013;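 active means activation above the mean of all tested compounds plus 3 SD, cut at about 5.5% in these data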;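 further: 100% = response to 3 µM Δ7-dafachronic acid high control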
# DAX1 inh-2: DAX1 (NR0B1) inhibitors, primary screen, cell-based, HEK293, Gal4-DAX1, luciferase luminescence; Nuclear receptor subfamily 0 group B member 1 (Homo sapiens), P51843; HEK293 Gal4-DAX1 luciferase reporter; inhibition, % at 6.75 µM; 0.99% of 340,000 active; AID 504766, 2011;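 active means inhibition above the mean over all tested compounds plus 3 SD, cut at about 4.2% in these data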;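 further: 0% = DAX1-transfected cells with DMSO and 100% = empty-vector control cells with DMSO; inhibition shows as a rise in luminescence from relieved DAX1 repression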
# Target sequence (P51843 207-470 limits assumed): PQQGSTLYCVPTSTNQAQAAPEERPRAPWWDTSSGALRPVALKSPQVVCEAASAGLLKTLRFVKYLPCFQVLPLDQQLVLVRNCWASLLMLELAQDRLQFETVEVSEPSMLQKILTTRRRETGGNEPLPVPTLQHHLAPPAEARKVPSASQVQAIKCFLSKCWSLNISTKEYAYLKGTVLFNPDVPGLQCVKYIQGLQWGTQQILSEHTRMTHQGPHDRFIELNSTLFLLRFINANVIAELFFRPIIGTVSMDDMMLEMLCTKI
# AHR act: AHR activators, primary screen, cell-based, luminescence, luciferase reporter, human. Aryl hydrocarbon receptor (Homo sapiens), P35869. AHR-responsive luciferase reporter cells. activation, % at 5 µM. 2.5% of 320,000 active; in the data active means activation above about 47%;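 further: 0% = vehicle wells and 100% = reference agonist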
# Numbers without * were called inactive; · = no result given. Hits are enriched below; roughly 5.7% of the tested compounds scored in any of these assays.
SMILES,DAX1 inh-1,hgDAF-12 ag,ssDAF-12 act,hcDAF-12 act,DAX1 inh-2,AHR act
CC(C)CCN1C(=O)CSCC1(C)C(=O)Nc1ccc2c(c1)OCCO2 (configuration not stated),1,2,-1,-1,·,·
O=C(N=C1c2ccccc2CN1c1cccc(Cl)c1)c1cccnc1,1,11*,0,4,-1,14
COc1ccc(C2CC(c3ccc(Cl)cc3Cl)n3nc(N)nc3N2)cc1 (configuration not stated),0,-1,-1,-2,5.2*,11
O=C(Nc1nc(-c2cccc3ccccc23)cs1)c1cnccn1,0,3,-1,1,0,49*
Oc1ccc2ccccc2c1C=Nc1ccccc1-c1nc2ccccc2[nH]1,2,8,0,1,2,65*
Cc1cccc(C)c1NC(=O)CN(c1c(C)cccc1C)S(C)(=O)=O,0,2,0,2,5.0*,·
CC(/C=N\Nc1nnc2c(n1)[nH]c1c(C)cccc12)=C\c1ccco1,1,1,-1,2,1,57*
O=C(NNc1nc2ccccc2s1)c1ccccc1F,0,-1,0,5.8*,0,16
Cn1cc(CNC(=O)Nc2ccc3c(c2)OCO3)cn1,1,3,0,0,0,13
O=C(COC(=O)C1CC(O)CN1S(=O)(=O)c1ccc(Cl)cc1)c1cccc(Cl)c1 (configuration not stated),0,-3,-2,3,0,-3
Cc1ccc(O)c(C=Nc2cc(C)ccc2O)c1,·,·,·,·,-2,36
OCc1nc2ccccc2n1C/C=C/c1ccccc1,-1,-2,-1,-2,0,1
O=C1CC(c2ccccc2)CC(O)=C1C=Nc1ccccc1Cl (configuration not stated),1,-1,-1,0,2,7
CC(=C/c1ccccc1)/C=N/Nc1nc(N2CCCCC2)nc(N2CCCCC2)n1,0,4,-2,0,0,0
CCC(CC)C(=O)Nc1cccc(C(=O)NCCc2ccccc2)c1,1,8,-1,2,1,5
CN1c2ccccc2C(O)=C(C(=S)Nc2ccc(F)c(Cl)c2)S1(=O)=O,0,0,-1,2,-1,52*
O=C(NC1CCCCC1)C(CCc1ccccc1)N1CCOCC1 (configuration not stated),1,12*,0,0,·,·
NS(=O)(=O)c1ccc(NC(=O)COC(=O)Cn2cnc3ccccc3c2=O)cc1,2,-2,-1,-2,1,0
COc1ccc(NC(=O)Nc2cnccn2)c(OC)c1,1,0,-1,-1,0,2
O=C(O)CC1(CC(=O)Nc2ccc(F)c(Cl)c2)CCCCC1,0,1,-1,-1,·,2
COc1ccccc1Nc1ncccc1[N+](=O)[O-],-1,0,-1,-1,3,53*
O=C(Nc1c(F)cc(F)cc1Br)c1cc(S(=O)(=O)N2CCN(c3ccccn3)CC2)ccc1F,-2,-1,-2,-3,4.7*,1
O=C(c1cccc(Cl)c1)N1CCN(c2ncnc3c2cnn3-c2ccccc2)CC1,1,1,-1,-1,0,2
Nn1cnc2scc(-c3cccs3)c2c1=O,0,0,-1,1,0,3
O=C(NC1CC2CCCC(C1)N2C(=O)NC1CCCCC1)c1ccc(F)cc1 (configuration not stated),-1,-2,0,0,0,-2
Cc1cccc(-c2nnc(-c3ccc(N)cc3)o2)c1,3,7,-1,3,0,-3
CN(C)c1ccc(NC(=S)c2ccc3ccccc3n2)cc1,1,2,-1,5,0,48*
COCCc1nc2ccc(C(=O)N(C)Cc3cccc(-n4nc(C)cc4C)c3)cc2o1,-1,0,-1,-1,1,·

# Assay outcomes (PubChem BioAssay)
